Data published in PubChem BioAssay AID1159580 (chemical genetic matrix, 2015).
In all, about 5,500 compounds went through this assay and about 2,000 (36%) were called active. Another 18% or so got no clear call; they are omitted. Rule as the data show it: active = normalized growth mostly below about 0.91 (no sharp cut-off); inconclusive = no clear call, values can overlap the other calls; inactive = mostly above about 0.92. The list shows a part of the results.

Experiment: chemical genetic growth profiling, strain panel (AID 1159580);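 also: tested at 20 µM; growth read once vehicle control cultures reached saturation at 30 °C; 1 = growth at the plate median or of vehicle wells; lower values mean less growth of the strain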
Details: growth OD

Measured: normalized growth

C[C@]12CC(=O)C3C(CC[C@@H]4C[C@H](O)CC[C@]34C)C1CC[C@]2(O)C(=O)CO (stereo not given in full)
inactive: S. cerevisiae deletion strains, locus YAL013W, strain DEP1, stronger effect = lower value 0.997 | S. cerevisiae deletion strains, locus YBR021W, strain FUR4, stronger effect = lower value 0.976 | S. cerevisiae deletion strains, locus YBR229C, strain ROT2, stronger effect = lower value 0.99 | S. cerevisiae deletion strains, locus YCL029C, strain bik1, stronger effect = lower value 1.01 | S. cerevisiae deletion strains, locus YDL035C, strain GPR1, stronger effect = lower value 0.996 | S. cerevisiae deletion strains, locus YDL074C, strain BRE1, stronger effect = lower value 0.978 | S. cerevisiae deletion strains, locus YDL101C, strain DUN1, stronger effect = lower value 0.996 | S. cerevisiae deletion strains, locus YDL185W, strain tfp1, stronger effect = lower value 0.977 | S. cerevisiae deletion strains, locus YDL192W, strain arf1, stronger effect = lower value 1 | S. cerevisiae deletion strains, locus YDR101C, strain arx1, stronger effect = lower value 0.978 | S. cerevisiae deletion strains, locus YDR150W, strain NUM1, stronger effect = lower value 0.994 | S. cerevisiae deletion strains, locus YDR162C, strain NBP2, stronger effect = lower value 1.02 | S. cerevisiae deletion strains, locus YDR318W, strain mcm21, stronger effect = lower value 1.01 | S. cerevisiae deletion strains, locus YDR388W, stronger effect = lower value 0.995 | S. cerevisiae deletion strains, locus YDR502C, strain sam2, stronger effect = lower value 1.01 | S. cerevisiae deletion strains, locus YEL061C, strain CIN8, stronger effect = lower value 0.995 | S. cerevisiae deletion strains, locus YER110C, stronger effect = lower value 0.986 | S. cerevisiae deletion strains, locus YER155C, strain BEM2, stronger effect = lower value 0.986 | S. cerevisiae deletion strains, locus YER167W, strain BCK2, stronger effect = lower value 0.992 | S. cerevisiae deletion strains, locus YGL078C, strain dbp3, stronger effect = lower value 0.983 | S. cerevisiae deletion strains, locus YGL086W, strain mad1, stronger effect = lower value 0.97 | S. cerevisiae deletion strains, locus YGL248W, strain PDE1, stronger effect = lower value 1.01 | S. cerevisiae deletion strains, locus YGR135W, strain pre9, stronger effect = lower value 1.03 | S. cerevisiae deletion strains, locus YGR252W, strain gcn5, stronger effect = lower value 1.06 | S. cerevisiae deletion strains, locus YHR030C, strain SLT2, stronger effect = lower value 0.991 | S. cerevisiae deletion strains, locus YHR079C, strain IRE1 (second series), stronger effect = lower value 0.992 | S. cerevisiae deletion strains, locus YHR094C, strain hxt1, stronger effect = lower value 0.986 | S. cerevisiae deletion strains, locus YHR129C, strain ARP1, stronger effect = lower value 0.992 | S. cerevisiae deletion strains, locus YHR200W, strain rpn10, stronger effect = lower value 1.02 | S. cerevisiae deletion strains, locus YIL066C, strain RNR3, stronger effect = lower value 0.998 | S. cerevisiae deletion strains, locus YIL073C, strain SPO22, stronger effect = lower value 1.03 | S. cerevisiae deletion strains, locus YIL125W, strain kgd1, stronger effect = lower value 0.997 | S. cerevisiae deletion strains, locus YIR030C, strain dcg1, stronger effect = lower value 0.991 | S. cerevisiae deletion strains, locus YJL095W, strain BCK1, stronger effect = lower value 1.04 | S. cerevisiae deletion strains, locus YJL134W, strain LCB3, stronger effect = lower value 0.992 | S. cerevisiae deletion strains, locus YJL168C, strain set2, stronger effect = lower value 0.994 | S. cerevisiae deletion strains, locus YJL187C, strain SWE1 (second series), stronger effect = lower value 1 | S. cerevisiae deletion strains, locus YJR043C, strain POL32, stronger effect = lower value 1 | S. cerevisiae deletion strains, locus YJR075W, strain HOC1, stronger effect = lower value 0.997 | S. cerevisiae deletion strains, locus YKL009W, strain mrt4, stronger effect = lower value 1.1 | S. cerevisiae deletion strains, locus YKL068W, stronger effect = lower value 0.994 | S. cerevisiae deletion strains, locus YKL085W, strain MDH1 (second series), stronger effect = lower value 1 | S. cerevisiae deletion strains, locus YKL085W, strain MDH1, stronger effect = lower value 1 | S. cerevisiae deletion strains, locus YKR001C, strain vps1, stronger effect = lower value 0.987 | S. cerevisiae deletion strains, locus YLR039C, strain RIC1, stronger effect = lower value 0.977 | S. cerevisiae deletion strains, locus YLR058C, strain SHM2, stronger effect = lower value 1.01 | S. cerevisiae deletion strains, locus YLR102C, strain apc9, stronger effect = lower value 0.997 | S. cerevisiae deletion strains, locus YLR262C, strain YPT6, stronger effect = lower value 1 | S. cerevisiae deletion strains, locus YLR268W, strain sec22, stronger effect = lower value 0.96 | S. cerevisiae deletion strains, locus YLR330W, strain CHS5, stronger effect = lower value 0.994 | S. cerevisiae deletion strains, locus YLR342W, strain FKS1 (second series), stronger effect = lower value 0.982 | S. cerevisiae deletion strains, locus YLR371W, strain rom2, stronger effect = lower value 0.993 | S. cerevisiae deletion strains, locus YLR418C, strain cdc73, stronger effect = lower value 1.01 | S. cerevisiae deletion strains, locus YML016C, strain PPZ1, stronger effect = lower value 0.991 | S. cerevisiae deletion strains, locus YML032C, strain rad52, stronger effect = lower value 1.04 | S. cerevisiae deletion strains, locus YML124C, strain tub3, stronger effect = lower value 0.998 | S. cerevisiae deletion strains, locus YMR078C, strain ctf18, stronger effect = lower value 0.989 | S. cerevisiae deletion strains, locus YMR223W, strain ubp8, stronger effect = lower value 1.02 | S. cerevisiae deletion strains, locus YMR263W, strain SAP30, stronger effect = lower value 1 | S. cerevisiae deletion strains, locus YMR307W, strain GAS1, stronger effect = lower value 1.07 | S. cerevisiae deletion strains, locus YNL067W, strain RPL9B, stronger effect = lower value 1.01 | S. cerevisiae deletion strains, locus YNL128W, strain TEP1, stronger effect = lower value 0.981 | S. cerevisiae deletion strains, locus YNL153C, strain GIM3, stronger effect = lower value 1.01 | S. cerevisiae deletion strains, locus YNL233W, strain BNI4, stronger effect = lower value 1.01 | S. cerevisiae deletion strains, locus YNL250W, strain rad50, stronger effect = lower value 0.991 | S. cerevisiae deletion strains, locus YNL271C, strain bni1, stronger effect = lower value 0.989 | S. cerevisiae deletion strains, locus YNL298W, strain CLA4, stronger effect = lower value 0.989 | S. cerevisiae deletion strains, locus YNL307C, strain MCK1, stronger effect = lower value 0.983 | S. cerevisiae deletion strains, locus YNL322C, strain KRE1, stronger effect = lower value 0.998 | S. cerevisiae deletion strains, locus YNR052C, strain pop2, stronger effect = lower value 0.991 | S. cerevisiae deletion strains, locus YOL012C, strain htz1 0.641 | S. cerevisiae deletion strains, locus YOL147C, strain pex11, stronger effect = lower value 0.986 | S. cerevisiae deletion strains, locus YOR061W, strain CKA2, stronger effect = lower value 0.995 | S. cerevisiae deletion strains, locus YOR069W, strain VPS5, stronger effect = lower value 0.988 | S. cerevisiae deletion strains, locus YOR136W, strain idh2, stronger effect = lower value 0.973 | S. cerevisiae deletion strains, locus YOR144C, strain elg1, stronger effect = lower value 0.993 | S. cerevisiae deletion strains, locus YOR184W, strain ser1, stronger effect = lower value 1.01 | S. cerevisiae deletion strains, locus YOR316C, strain cot1, stronger effect = lower value 0.993 | S. cerevisiae deletion strains, locus YPL055C, strain LGE1, stronger effect = lower value 1 | S. cerevisiae deletion strains, locus YPR119W, strain clb2, stronger effect = lower value 0.997 | S. cerevisiae deletion strains, locus YPR141C, strain kar3, stronger effect = lower value 0.992 | S. cerevisiae deletion strains, locus YPR163C, strain tif3, stronger effect = lower value 0.996 | S. cerevisiae deletion strains, locus YPR167C, strain met16, stronger effect = lower value 0.981 | S. cerevisiae deletion strains, strain wtn01, stronger effect = lower value 0.943 | S. cerevisiae strains, strain wild type, stronger effect = lower value 1
